In PubChem BioAssay AID1211 (NMMLSC, 2008) one finds inhibition of ligand binding data, which are given here for 35 compounds.

The assay has as its target Estrogen receptor (Homo sapiens) (UniProt P03372). The assay is described as follows: displacement of fluorescent estrogen from ERalpha – cell-based, Cos7 ERalpha-GFP, flow cytometry, primary screen (AID 1211).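 Further: 0% = DMSO vehicle wells and 100% = no E2-Alexa633 signal left.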 As to conditions: fluorescent ligand competition, stronger effect = higher value. For orientation: In flow cytometry, cells or beads pass a laser one at a time.

The source made the active and inactive calls. How the calls were made is not given here.

Sequence of Estrogen receptor (Homo sapiens) (P03372 whole entry, looked up): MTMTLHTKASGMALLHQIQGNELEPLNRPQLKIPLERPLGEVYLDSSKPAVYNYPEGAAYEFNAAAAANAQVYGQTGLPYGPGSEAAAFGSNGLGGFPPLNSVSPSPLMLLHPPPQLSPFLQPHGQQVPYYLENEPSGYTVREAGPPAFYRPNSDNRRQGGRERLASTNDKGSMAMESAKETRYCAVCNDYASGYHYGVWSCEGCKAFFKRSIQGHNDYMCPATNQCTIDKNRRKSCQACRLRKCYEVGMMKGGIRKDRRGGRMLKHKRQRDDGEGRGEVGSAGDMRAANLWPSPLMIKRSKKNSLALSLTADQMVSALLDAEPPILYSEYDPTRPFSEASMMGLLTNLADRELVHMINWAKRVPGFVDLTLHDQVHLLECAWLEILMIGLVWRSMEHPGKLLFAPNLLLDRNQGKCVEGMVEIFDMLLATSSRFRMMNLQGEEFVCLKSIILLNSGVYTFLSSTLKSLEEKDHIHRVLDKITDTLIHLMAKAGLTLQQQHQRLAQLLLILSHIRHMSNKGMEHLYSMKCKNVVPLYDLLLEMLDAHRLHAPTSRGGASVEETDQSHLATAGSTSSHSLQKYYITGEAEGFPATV

Turning to `COc1cc(C(Nc2ccccn2)c2ccc3ccc(C)nc3c2O)cc(OC)c1O` (stereo not given), the inhibition of ligand binding is 54% (inactive) (at 10 µM) and 16% (binding inhibition, at 0.1 µM).

With `CCCSC1=N/C(=C\C=C\c2ccco2)C(=O)S1`, the inhibition of ligand binding was 0% (inactive) (at 10 µM) and 31% (binding inhibition, at 0.1 µM).

As to `COc1ccc(C2Nc3ccccc3C(=O)N2c2ccc(Cl)cc2)cc1Cn1cc([N+](=O)[O-])cn1` (stereo not given), the inhibition of ligand binding by setting is: (at 10 µM) 29% (inactive); (binding inhibition, at 0.1 µM) 49%.

Consider `Nc1ccc(-c2nc3ccc([N+](=O)[O-])cc3[nH]2)cc1`, for which the inhibition of ligand binding is, setting by setting: (at 10 µM) 36% (active); (binding inhibition, at 0.1 µM) 82%.

For the compound `C[C@@H]1O[C@@H](Oc2c(-c3cc(O)c(O)c(O)c3)oc3cc(O)cc(O)c3c2=O)[C@H](O)[C@H](O)[C@H]1O`, the inhibition of ligand binding was 52% (inactive) (at 10 µM) and 26% (binding inhibition, at 0.1 µM).

For `O=C(Nc1ccc(-c2nc3ccc(NC(=O)c4cccs4)cc3[nH]2)cc1)c1cccs1`, the inhibition of ligand binding by setting is: (at 10 µM) 39% (inactive); (binding inhibition, at 0.1 µM) 20%.

For the compound `Cn1c(-c2ccc3nc(N)sc3c2)nc2cc(N)ccc21`, the inhibition of ligand binding by setting is: (at 10 µM) 36% (inactive); (binding inhibition, at 0.1 µM) 37%.

Turning to `Cc1nnc(Oc2ccccc2F)c2ccccc12`, the inhibition of ligand binding is 36% (inactive) (at 10 µM) and 57% (binding inhibition, at 0.1 µM).

Take `CC(=O)c1ccc(NC(=S)N2CCCC(CO)C2)cc1` (stereo not given): the inhibition of ligand binding runs as follows: (at 10 µM) 13% (inactive); (binding inhibition, at 0.1 µM) 1%.

Consider `CSc1ccc(S(=O)(=O)Nc2cccc(F)c2)cc1`, for which the inhibition of ligand binding is 45% (inactive) (at 10 µM) and 54% (binding inhibition, at 0.1 µM).

On to `COc1ccc(OC)c(/C=N/c2oc(-c3ccco3)c(-c3ccco3)c2C#N)c1`, for which the inhibition of ligand binding runs as follows: (at 10 µM) 25% (inactive); (binding inhibition, at 0.1 µM) 19%.

As to `COc1ccc(OC)c(C(=O)CSc2nnc(-c3ccc(OC)c(OC)c3)o2)c1`, the inhibition of ligand binding by setting is: (at 10 µM) 23% (inactive); (binding inhibition, at 0.1 µM) 58%.

`Cc1cccc2cc(C(c3nnnn3C(C)(C)C)N(Cc3ccco3)CC3CCCO3)c(=O)[nH]c12` (stereo not given): the inhibition of ligand binding reads like this: (at 10 µM) 31% (inactive); (binding inhibition, at 0.1 µM) 7%.

On to `O=C(Nc1ccc2oc(-c3ccccc3F)nc2c1)c1cncc(Br)c1`, for which the inhibition of ligand binding reads like this: (at 10 µM) 41% (inactive); (binding inhibition, at 0.1 µM) 38%.

`COc1ccc(N2Cc3cccc(C(=O)N4CCN(C(=O)c5ccco5)CC4)c3C2=O)cc1`: the inhibition of ligand binding reads like this: (at 10 µM) 20% (inactive); (binding inhibition, at 0.1 µM) 38%.

Regarding `O=C(Nc1cccc2cccc(NC(=O)c3ccco3)c12)c1ccco1`, the inhibition of ligand binding was 54% (inactive) (at 10 µM) and 46% (binding inhibition, at 0.1 µM).

As to `CCOc1ccc2nc(NC(=O)CCC(=O)c3cccs3)sc2c1`, the inhibition of ligand binding (at 10 µM) is 13% (inactive) and the inhibition of ligand binding (binding inhibition, at 0.1 µM) was found to be 17%.

In the case of `COC(=O)c1cnn2c(C(F)(F)F)cc(-c3ccco3)nc12`, the inhibition of ligand binding (at 10 µM) is 0% (inactive) and the inhibition of ligand binding (binding inhibition, at 0.1 µM) came to 32%.

For the compound `Cc1ccc(-n2nnnc2SCC(=O)Nc2ccc3c(c2)COC3=O)cc1C`, the inhibition of ligand binding (at 10 µM) was 27% (inactive) and the inhibition of ligand binding (binding inhibition, at 0.1 µM) amounted to 9%.

Regarding `Cc1ccc(-n2c(SCC(=O)NNC(=S)Nc3ccccc3)nc3ccccc3c2=O)cc1`, the inhibition of ligand binding (at 10 µM) was 37% (inactive) and the inhibition of ligand binding (binding inhibition, at 0.1 µM) was found to be 44%.

Consider `Cc1nnc(NC(=O)CSc2nc3c(c(=O)n2CCc2ccccc2)SC(C)C3)s1` (stereo not given), for which the inhibition of ligand binding was 23% (inactive) (at 10 µM) and 61% (binding inhibition, at 0.1 µM).

For the compound `Cn1nc([N+](=O)[O-])c2c(-c3nc4ccccc4s3)c(N)n(C3CCCCC3)c2c1=O`, the inhibition of ligand binding was 30% (inactive) (at 10 µM) and 18% (binding inhibition, at 0.1 µM).

For the compound `Cc1nnc(NC(=O)Cc2cccs2)s1`, the inhibition of ligand binding is 44% (inactive) (at 10 µM) and 42% (binding inhibition, at 0.1 µM).

For the compound `O=S(=O)(NCC(O)COCc1ccco1)c1cccs1` (stereo not given), the inhibition of ligand binding (at 10 µM) was 7% (inactive) and the inhibition of ligand binding (binding inhibition, at 0.1 µM) came out at 4%.

On to `Clc1ccc2nc(-c3ccccn3)c(Nc3ccc4c(c3)OCO4)n2c1`, for which the inhibition of ligand binding by setting is: (at 10 µM) 42% (inactive); (binding inhibition, at 0.1 µM) 9%.

As for `O=C(NC1CCN(C(=O)N2c3ccccc3Sc3ccccc32)CC1)c1ccccc1Cl`, the inhibition of ligand binding reads like this: (at 10 µM) 36% (inactive); (binding inhibition, at 0.1 µM) 37%.

For the compound `O=S(=O)(/N=C(/Sc1ccccc1)c1ccccc1)c1ccccc1`, the inhibition of ligand binding (at 10 µM) was 0% (inactive) and the inhibition of ligand binding (binding inhibition, at 0.1 µM) stood at 24%.

`C/C(N)=C(/C#N)C(=O)CSc1nnc(Nc2ccccc2C)s1`: the inhibition of ligand binding was 48% (inactive) (at 10 µM) and 18% (binding inhibition, at 0.1 µM).

Regarding `O=C(Cn1nnc(-c2ccc3c(c2)OCO3)n1)NCc1ccco1`, the inhibition of ligand binding is, setting by setting: (at 10 µM) 38% (inactive); (binding inhibition, at 0.1 µM) 62%.

In the case of `Nc1ccc2oc(-c3ccccc3Cl)cc(=O)c2c1O`, the inhibition of ligand binding is 46% (inactive) (at 10 µM) and 30% (binding inhibition, at 0.1 µM).

As for `CCCC1Nc2ccc(C(=O)O)cc2C2C=CCC12` (stereo not given), the inhibition of ligand binding is 22% (inactive) (at 10 µM) and 64% (binding inhibition, at 0.1 µM).

Regarding `Oc1ccc(-c2cn3c(n2)SCC3)cc1O`, the inhibition of ligand binding reads like this: (at 10 µM) 19% (inactive); (binding inhibition, at 0.1 µM) 28%.

Consider `CCc1nc2sc3ccccc3c(=O)c2c(=O)n1Cc1ccco1`, for which the inhibition of ligand binding by setting is: (at 10 µM) 0% (inactive); (binding inhibition, at 0.1 µM) 23%.

`Cc1ccc2occ(C3NC(C(=O)O)CS3)c(=O)c2c1` (stereo not given): the inhibition of ligand binding (at 10 µM) was 39% (inactive) and the inhibition of ligand binding (binding inhibition, at 0.1 µM) is 27%.

For the compound `CCOc1ccc(C2C3=C(Nc4nc(N)[nH]c(=O)c42)c2ccccc2C3=O)cc1` (stereo not given), the inhibition of ligand binding by setting is: (at 10 µM) 50% (inactive); (binding inhibition, at 0.1 µM) 26%.
